Screening results as filed in PubChem BioAssay.
RORgamma inh: ROR gamma (mouse) transcription inhibition; P51450; Drosophila S2 Gal4-RORgamma UAS-luciferase reporter, 20 h; Potency, µM (titrated, usually from 53.6 µM), for the others: at the highest dose activity change, negative = inhibition, usual class: inhibitors; 310,000 tested, 5.4% active; AID 2551; note: potency is the fitted concentration of half-maximal effect; nearly all actives have a fitted effect of over 60% in size
Target sequence (P51450 whole entry, looked up, the tested form may be a part): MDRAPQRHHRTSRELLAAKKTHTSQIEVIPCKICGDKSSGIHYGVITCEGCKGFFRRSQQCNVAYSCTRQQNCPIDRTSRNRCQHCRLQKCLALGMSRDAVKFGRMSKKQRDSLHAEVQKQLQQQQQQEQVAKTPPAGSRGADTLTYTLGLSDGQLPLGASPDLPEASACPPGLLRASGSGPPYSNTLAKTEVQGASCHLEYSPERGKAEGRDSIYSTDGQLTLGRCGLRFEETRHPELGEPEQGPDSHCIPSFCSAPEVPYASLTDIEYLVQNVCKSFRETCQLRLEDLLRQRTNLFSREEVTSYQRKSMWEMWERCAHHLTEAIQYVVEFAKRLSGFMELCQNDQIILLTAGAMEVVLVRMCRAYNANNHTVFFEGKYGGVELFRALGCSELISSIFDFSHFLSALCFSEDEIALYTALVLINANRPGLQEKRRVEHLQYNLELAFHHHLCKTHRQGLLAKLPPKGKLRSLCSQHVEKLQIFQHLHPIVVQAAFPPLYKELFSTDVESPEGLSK
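Stably transfected Drosophila Schneider cells are the test system, with ROR gamma fused to Gal4 and luciferase under UAS control; luminescence is read after 20 hr of 700 uM copper sulfate induction at ambient temperature.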
DT40 TDP1 no CPT: qHTS for Inhibitors of human tyrosyl-DNA phosphodiesterase 1 (TDP1): qHTS in cells in absence of CPT; DT40 Tdp1-/- hTDP1 cells, no CPT, ATP luminescence, 48 h; Potency, µM (top dose mostly 46.2 µM), for inactives: at the top dose activity change, negative = growth inhibition, hits mostly inhibitors; 420,000 tested, 15% active; note: potency is the fitted concentration of half-maximal effect; nearly all actives have a fitted effect of over 55% in size
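Compound effects on proliferation are scored in DT40 Tdp1-/-;hTDP1 cells in the absence of CPT. ATP levels (CellTiter-Glo luminescence) are recorded after a ≥48 hr, 37 °C incubation.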
TDP1 cell CPT: DT40-hTDP1 cell growth loss with CPT; Potency, µM (highest dose often 46.2 µM), for the others: at the top dose activity change, negative = growth inhibition, usual class: inhibitors; 420,000 tested, 12% active; chicken DT40 Tdp1-/-;hTDP1 cells + 20 nM CPT, ATP luminescence, 48 h; note: potency is the fitted concentration of half-maximal effect; nearly all actives have a fitted effect of over 55% in size
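Chicken DT40 Tdp1-/- cells stably complemented with human TDP1 were seeded at 400 cells/well in medium containing 20 nM camptothecin, exposed to pin-transferred compounds, and grown at 37 °C for at least 48 hr. Viability was read as ATP luminescence.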
IL1B secr inh: inflammasome signaling inhibition, IL-1 beta readout | THP-1 LPS/ATP IL-1B secretion, AlphaLISA, 16 h; hits give low values | 360,000 tested, 4.7% active | activity change, % at 57.5 µM; in the data active = activity change below about -50%; inconclusive = mostly about -30% to -49%
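THP-1 cells pretreated 1 hr with compounds (up to 57.5 uM final), then stimulated with LPS (250 ng/mL final) plus ATP (1.25 mM final); secreted IL-1B measured by AlphaLISA after 16 hr, decreased signal indicating inhibition.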
Gal4-VP16 FLuc: Gal4-VP16 reporter inhibition counter-screen | 310,000 tested, 3.5% active | Potency, µM (titrated, usually from 53.6 µM), without a hit: at the top dose activity, negative = inhibition, most hits filed as inhibitors | Drosophila S2 Gal4-VP16 UAS-luciferase, luminescence, 20 h | AID 2546;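 note: Gal4-VP16 expression switched on by copper sulfate through the metallothionein promoter; potency is the fitted concentration of half-maximal effect; nearly all actives have a fitted effect of over 50% in size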
LDHA block: inhibitors of human lactate dehydrogenase A. P00338. purified LDHA, NADH/diaphorase-resazurin fluorescence; hits give low values. activity change, % (values are at about 110 or 230 µM). 480,000 tested, 0.15% active. AID 1347041; in the data active = activity change below about -30%; inconclusive = mostly about -25% to -30%;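 note: plate controls were DMSO wells for no effect and wells without enzyme for full effect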
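Human LDH5 (2 nM) was incubated with 0.06 mM NADH and 0.2 mM pyruvate for 5 min at room temperature in Tris pH 7.4. Remaining NADH was coupled through diaphorase/resazurin, and resorufin fluorescence was read at 0 and 20 min.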
An asterisk follows results filed as active; u = inconclusive; x = no result shown; [ ] = remark or other dose. Most compounds without a hit are left out; they make up all but 18% or so of the library. Unless noted, calls come from the whole dose curve; as a rule, active = well fitted curve in the direction sought with a large enough effect; inconclusive = small, poorly fitted or top-dose-only effect, or another doubt; inactive = no such curve, though single readings can be large; an effect the other way counts as inactive or inconclusive. Unless noted, % is set by controls: 0 for no effect and ±100 for the full control effect.

SMILES	RORgamma inh	DT40 TDP1 no CPT	TDP1 cell CPT	IL1B secr inh	Gal4-VP16 FLuc	LDHA block
Cc1cccc(N2CCN(C3C(=O)Nc4ccccc4-n4nnnc43)CC2)c1C (stereo unspecified)	x	7.3µM*	12µM*	29	x	0
CC(C)Oc1cccc(C(=O)C2CCCN(C(=O)c3noc4c3CCCC4)C2)c1 (stereo unspecified)	u	21µM*	18µM*	-7	-5%	3
c1ccc2nc3c(cc2c1)CCCCC3	44%	13µM*	18µM*	15	-1%	-2
O=C(O)c1ccc(S(=O)(=O)c2ccc3c(c2)C(=O)N(NC(=O)c2ccc(O)cc2)C3=O)cc1	6.3µM*	20%	10%	17	10µM*	-3
FC(F)(F)c1cccc(/C=N/Nc2ccc(Cl)cc2)c1	x	x	x	x	x	8
CC(=O)C1=CCC(c2cccc3ccccc23)N(S(=O)(=O)c2ccc(C)cc2)C1 (stereo unspecified)	x	18µM*	u	-16	x	-2
O=C(Nc1ccc(OCc2ccccc2)cc1)c1cccc2ccccc12	x	x	x	x	x	-1
COc1ccc2cc(CN(C)C(=O)c3ccc4c(c3)OCO4)ccc2c1	x	x	x	x	x	1
Cc1cccc(OCC(=O)N/N=C/c2cccc(O)c2)c1	x	x	x	x	x	4
C=CCNC(=S)Nc1cccc2ccccc12	24%	-25%	-10%	-5	-10%	-4
O=c1c2sccc2ncn1Cc1coc(-c2ccccc2Cl)n1	x	x	x	x	x	1
Cc1cc(C(=O)C(C)OC(=O)C2=NNC(=O)CC2)c(C)n1-c1ccc(OC(F)F)cc1 (stereo unspecified)	u	21µM*	u	-10	0%	-8
CCCN1C(=O)/C(=N\OCC(=O)NC23CC4CC(CC(C4)C2)C3)c2ccccc21	42%	16µM*	16µM*	-4	-7%	-2
CCn1c(=NC(=O)c2ccc(S(=O)(=O)N3CCOCC3)cc2)sc2cccc(OC)c21	45%	13µM*	15µM*	-12	u	-4
Cc1ccc(Cc2c(C)nc3nc(SCC(=O)NCCCN4CCCCC4)nn3c2C)cc1	0%	-15%	3%	-62*	1%	-9
COC(=O)C1CCCN1S(=O)(=O)c1cc(Cl)ccc1Cl (stereo unspecified)	x	x	x	x	x	-1
COc1cc(/C=C2\SC(=O)N(CCNC(=O)c3c(C)noc3C)C2=O)cc(OC)c1OC	x	16µM*	u	u	x	2
CC(=O)NCCNC(=O)Cc1nc(-c2ccccc2)oc1C	x	x	x	x	x	-2
COc1cccc(NCc2cc(=O)oc3cc(OC)ccc23)c1	x	x	x	x	x	0
Cc1cccc(N(C(=O)c2snc(C(N)=O)c2N)C(C(=O)NCC2CCCO2)c2c[nH]c3ccccc23)c1 (stereo unspecified)	31%	u	u	u	-15%	-1
CC(C)N1CCC1(C)C(=O)Nc1nccc2cccnc12 (stereo unspecified)	x	5.2µM*	4.1µM*	0	x	0
Nc1nc(CN2CCN(C(=O)c3ccc(Cl)cc3)CC2)nc2ccccc12	x	x	x	x	x	-16
CCNC(=O)/C=C/c1ccc(OC)cc1	x	x	x	x	x	0
COc1ccc(N(CC(=O)NCCSc2ccccc2)S(C)(=O)=O)cc1	9%	-8%	0%	-11	-11%	-5
CC12CN(S(=O)(=O)c3ccccc3)CC(C)(CN(S(=O)(=O)c3ccccc3)C1)C2	-33%	u	2.3µM*	-2	u	-4
SMILES	RORgamma inh	DT40 TDP1 no CPT	TDP1 cell CPT	IL1B secr inh	Gal4-VP16 FLuc	LDHA block
CCOC(=O)c1cnc2ccccc2c1Nc1cccc([N+](=O)[O-])c1	x	x	x	x	x	-13
CS(=O)(=O)N1CCC(C(=O)Nc2cccc(OCc3ccc(F)cc3)c2)CC1	x	x	x	x	x	2
O=C(Nc1nc(-c2ccccc2)cs1)C1CC(=O)N(c2ccccc2F)C1 (stereo unspecified)	x	x	x	x	x	-5
CCC[N+](CC#Cc1ccccc1)(CCC)CC(=O)c1ccc(Cl)cc1	15%	26µM*	u	-71*	u	-9
Cc1ccc(C(=O)NCC(C)C)cc1N	x	x	x	x	x	2
COc1ccc(CNc2oc(COc3cccc(C)c3)nc2C#N)cc1	x	u	4.1µM*	x	x	-7
O=C(OC(C(=O)Nc1ccc(Cl)cc1C(F)(F)F)c1ccccc1)c1c(Cl)cccc1Cl (stereo unspecified)	-9%[10 µM]	13µM*	u	0	-13%	-3
COc1ccc(NC(=O)Cn2cc(C(C)=O)c3ccccc32)cc1	u	u	5.2µM*	48	-12%	-2
c1ccc(C2=Nc3c(ccc4ccccc34)C(c3ccncc3)=NN2)cc1	-16%	21µM*	8.2µM*	-2	-5%	1
Cc1cc(C)cc(NC(=O)CCCn2c3ccccc3c(=O)c3ccccc32)c1	x	23µM*	u	x	x	-2
CC(C)CC(=O)Nc1ccc2c(c1)nc(CCN1CCCCC1)n2C	11%	-27%	-3%	-8	-13%	2
COc1ccc(C(CNC(=O)CN2CCN(C)CC2)c2c[nH]c3ccccc23)cc1 (stereo unspecified)	x	x	x	x	x	5
COc1ccc(OC)c(CNC(=O)CCCn2ccc3cc(S(=O)(=O)N4CCCC4)ccc32)c1	27%	u	15µM*	2	14%	0
Cc1cc(C)c(S(=O)(=O)NCC(c2ccco2)N2CCN(c3ccccc3)CC2)c(C)c1 (stereo unspecified)	x	26µM*	23µM*	x	x	6
CCc1ccc(N2C(=O)c3sc4nnc(-c5ccccc5)c(=O)n4c3C2=O)cc1	17%	13µM*	12µM*	38	-1%	-6
COc1ccc(C2CC(c3ccc(OC)cc3)n3nc(NC(=O)c4cccs4)nc3N2)cc1 (stereo unspecified)	5µM*	u	u	-18	u	-8
N/C(=N\OC(=O)c1cc([N+](=O)[O-])ccc1Cl)c1cccnc1	-5%	u	u	-101*	-3%	-5
Cc1ccc(CN(C)C(=O)COC(=O)CSc2ccc([N+](=O)[O-])cc2)cc1	x	16µM*	u	4	x	0
COc1ccccc1CNC(=O)C(=O)NCCC1CCCCN1S(=O)(=O)c1ccc(C)cc1 (stereo unspecified)	x	u	u	-1	x	1
